KDM5B inh – inhibitors of human KDM5B histone demethylase | KDM5B demethylase, FDH-coupled NADH fluorescence (FDH is formaldehyde dehydrogenase) | Q9UGL1 | AID 1347165 | hit rate 2.6% among 220,000 | Potency, µM (series often up to 57.7 µM), most hits filed as inhibitors; also: potency is read from the fitted curve at half-maximal effect; 0% is about no effect; nearly all actives have a fitted effect of over 70% in size
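qHTS format, multiple compound concentrations. Buffer 50 mM HEPES pH 7.5/0.01% Tween-20; 200 nM KDM5BΔAP final; 10 min compound preincubation; substrate-mix levels 12.5 µM peptide, 25 µM α-KG, 0.25 mM NAD⁺; 30 min RT; ΔRFU.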
IP6K1 inh – blocks human inositol hexakisphosphate kinase 1; hit rate 0.81% among 140,000; Q92551; IP6K1 kinase, ADP-Glo luminescence, 2 h; hits give low values; activity change, % (series mostly up to about 58 µM); in the data active = activity change below about -25%; also: % is scaled to controls: 0 for no effect and ±100 for the full control effect
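ADP-Glo luminescence measures ADP made by human IP6K1 during a 2 h RT reaction with ATP/IP6 (mix at 1.3 mM/130 uM); top library doses 57.5 and 19.1 uM final.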
SNCA viab count – cell viability loss counter-screen. AID 1671193. HEK-293-SNCA-luc viability, GF-AFC fluorescence, 24 h. Potency, µM (titrated, usually from 57.1 µM), for inactives: top-dose activity change, negative = cytotoxicity, hits mostly cytotoxic. hit rate 0.12% among 150,000;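 also: potency is read from the fitted curve at half-maximal effect; 0% = DMSO-treated cells and -100% = medium-only wells without cells; nearly all actives have a fitted effect of over 30% in size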
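HEK-293-SNCA-luc cells (1500/well) plated 24 h, then exposed 24 h to a dilution series; GF-AFC added 30 min at 37C, fluorescence 405/540 nm; normalised to medium-only and DMSO wells, Hill fit.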
SNCA expr inhib – inhibitors of alpha-synuclein (SNCA) gene expression | HEK-293 SNCA-luciferase knock-in, luminescence, 24 h | Potency, µM (highest dose often 57.2 µM), inactives show at the top dose activity change, negative = inhibition, actives largely listed as inhibitors | hit rate 0.17% among 140,000 | AID 1671194;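 also: potency is read from the fitted curve at half-maximal effect; plate controls were DMSO cells for no effect and cell-free wells for full effect; nearly all actives have a fitted effect of over 45% in size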
* hit, by the source's call; i = inactive; ? = inconclusive; . = no result given; ! = a repeat was not active; [ ] = remark or other dose. An excerpt weighted towards active compounds, which were near 2.9% of everything screened. Unless noted, calls follow the shape of the dose curve; as a rule, active = well fitted curve in the direction sought with a large enough effect; inconclusive = small, poorly fitted or top-dose-only effect, or another doubt; inactive = no such curve, though single readings can be large; an effect the other way counts as inactive or inconclusive.

SMILES	KDM5B inh	IP6K1 inh	SNCA viab count	SNCA expr inhib
Cc1ccc(-c2cc3c(=O)n(CCNC(=O)c4cnccn4)ccn3n2)cc1C	22µM*	0	0%	-5%
CN(c1cc(=O)c2ccnc(-c3ccc(F)c(Cl)c3)c2o1)C1CCOCC1	35µM*	-1	-1%[87.6 µM]	-12%[87.6 µM]
O=C(O)C1CCN(C2CCOCC2)CC1	i	.	.	.
CC(C)OC(=O)COc1ccc2cc(-c3ccc(Cl)cc3)c(=O)oc2c1	i	.	.	.
COCCNC(=O)c1nc(-c2cccnc2)c2ccccn12	i	18	-7%[87.6 µM]	-3%[87.6 µM]
Cc1cc(C(=O)O)c(C)s1	i	.	.	.
CN(C)C(C(=O)N1CCN(c2ccc(C#N)cc2)CC1)c1ccccc1F (centres undefined)	?	4	-14%	1%
O=C(Cc1ccc(Cl)cc1)NC1CCN(c2cc(-c3cccs3)[nH]n2)C1 (centres undefined)	8.9µM*	4	-12%	-2%
CCC[C@@H]1CN(C(=O)c2ccc(-c3ccc(C)o3)cc2)C[C@H]1NC(C)=O	28µM*	20	1%	-16%
Cc1ccc(C(=O)NCc2nnc3cc(-c4nc(C(C)C)no4)ccn23)cc1	10µM*	6	5%	7%
CCCN(CCC)C(=O)c1coc(COc2ccc3sc(C)nc3c2)n1	i	-5	-4%	-19%
c1ccc(-c2nc3ncccc3[nH]2)cc1	32µM*!	9	-8%[87.6 µM]	63%[87.6 µM]
Cn1nc(C(=O)Nc2cc(C(F)(F)F)cc(C(F)(F)F)c2)c2ccccc2c1=O	i	.	.	.
COc1ccc(NC(=O)c2cc3n(n2)CC(c2ccc4c(c2)OCO4)OC3)cc1Cl (centres undefined)	25µM*	9	-4%	-12%
O=C(CCS(=O)(=O)c1nc(-c2cccs2)cc(C(F)(F)F)n1)Nc1ccc(OC(F)(F)F)cc1	i	-58*	-1%	2%
CCCOc1nccnc1NC1CCN(C(=O)NCc2ccco2)CC1	25µM*	-3	-1%	-12%
O=C(NCc1ccccc1)C1CCN(Cc2ccccc2-c2ccccc2F)CC1	.	21	.	.
Cc1ccc2nc(C3CCCN(Cc4ccccc4)C3)[nH]c(=O)c2c1 (centres undefined)	i	3	-4%[87.6 µM]	-5%[87.6 µM]
Cc1ccc(C)c(-c2cc3c(=O)n(CCNC(=O)c4ccc(N(C)C)cc4)ccn3n2)c1	35µM*	-6	1%	?
CCOC(=O)c1cnc2ccccc2c1N1CCC(CNC(C)=O)CC1	i	.	.	.
COCCN1Cc2ccc(NCc3ccccc3)nc2C(C)(C(=O)Nc2ccccc2)C1 (centres undefined)	?	5	?	?
O=C(NCCc1cccc(F)c1)C1CC(=O)N(c2n[nH]c3ccccc23)C1 (centres undefined)	22µM*	4	8%	8%
O=C(C1CCCC1)N1Cc2ccccc2CC2(CCN(Cc3ccncc3)CC2)C1	?	-3	-11%	-2%
COc1ccc(C2Cn3nnc(-c4noc(-c5cccc(F)c5)n4)c3CO2)cc1 (centres undefined)	i	-7	4%	19%
CCN1CCN(c2nc(Nc3ccccc3)c3cnn(-c4ccccc4)c3n2)CC1	i	.	.	.
SMILES	KDM5B inh	IP6K1 inh	SNCA viab count	SNCA expr inhib
CCc1ccc(C(=O)N2CCCC(c3noc(-c4cc5c(=O)[nH]c(C)cn5n4)n3)C2)cc1 (centres undefined)	25µM*	2	-18%	5%
COc1ccc(N2CCN(C(=O)Cn3c(N4CCc5ccccc5C4)nc(C)cc3=O)CC2)cc1	i	26	-17%	?
CCc1noc(-c2cccn3c(CNC(=O)Cc4ccc(Cl)cc4)nnc23)n1	25µM*	-2	-6%	7%
Cc1cc(C)cc(-c2ccc(C=O)cc2)c1	32µM*	-6	3%[87.6 µM]	25%[87.6 µM]
O=C(Cc1cccs1)N1CCCN(CCc2ccccc2)c2ccccc21	22µM*	-4	2%	-11%
c1cc(-c2noc([C@@H]3CCCN3Cc3ncc[nH]3)n2)cc(N2CCCC2)n1	40µM*	17	1%[87.6 µM]	26%[87.6 µM]
COc1ccccc1OC1(C(=O)O)CCN(Cc2nccn2C)CC1	?	-14	-6%	-7%
COc1ccc(-c2nc(C)nc3c2CN(C(=O)c2ccccn2)CC3)cc1	16µM*	0	3%	6%
Cc1ccc(S(=O)(=O)N2CCN(C(=O)COc3cccc(-n4cnnn4)c3)CC2)c(C)c1	i	.	.	.
CC(=O)N1Cc2ccccc2CC2(CCCCN2CC2CCCC2)C1 (centres undefined)	50µM*	-3	-19%	-9%
O=C(Nc1ccc(Cl)cc1)c1nc2c(o1)CCN(Cc1cccc(F)c1F)CC2	35µM*	1	-16%[87.6 µM]	-34%[87.6 µM]
N[C@H]1CN(c2cncc(C(=O)N3CCCCC3)n2)C[C@@H]1C1CC1	28µM*	39	-16%	-6%
COc1ccc(CC(=O)NC2CCN(c3nnc4cccc(C)n34)CC2)cc1	28µM*	18	-12%	9%
Cc1noc(C)c1-c1cc2cc(CO)oc2c(N2CCS(=O)(=O)CC2)n1	35µM*	10	-4%[87.6 µM]	24%[87.6 µM]
O=C(N[C@H]1CO[C@H]2[C@@H]1OC[C@@H]2Nc1nccc(-c2cccs2)n1)c1ccccc1	35µM*	-9	?	16%[87.6 µM]
Cc1c(C(=O)C(=O)Nc2cccc(F)c2)c2ccccc2n1C	i	.	.	.
C#CCN(C)Cc1nc(C2(O)CCN(C3CCC3)CC2)cs1	i	6	-16%[87.6 µM]	1%[87.6 µM]
Cn1cc(-c2cnc(Nc3ccc(F)c(Cl)c3)c3c2CCO3)cn1	32µM*	-9	-3%[87.6 µM]	3%[87.6 µM]
COCCOc1ccc(C(=O)N[C@@H]2CN(C(=O)Nc3ccc(F)cc3)CCC[C@H]2O)cc1	i	12	1%	3%
NC(=O)c1cccc(CN2CCCC23Cc2ccccc2N(C(=O)c2ccc(Cl)cc2)C3)c1 (centres undefined)	79µM*	-14	-12%	-9%
COc1cccc(NC(=O)c2ccnc(-c3nnc4ccc(N(C)C)nn34)c2)c1	?	-4	-13%[87.6 µM]	14%[87.6 µM]
CCc1nc2nccc(-c3ccc(OC)cc3)n2n1	22µM*	-4	4%	?
O=C(CSc1nnc(-c2cccs2)o1)NCCc1ccc(F)cc1	i	.	.	.
Cc1c(-c2ccccc2F)[nH]c2ccc(CNC(=O)C3CCNC3)cc12 (centres undefined)	28µM*	-9	-3%	-7%
COc1ccc(-c2nc3c(c(-c4ccccc4)n2)CN(C(C)=O)CC3)cc1	28µM*	-10	10%	26%
Cc1cccc(C(=O)Nc2ccc(C3(C(=O)NCCC(C)C)CCCCC3)cc2)c1	i	.	.	.
CC(Oc1cccc(Cl)c1)C(=O)NCc1nnc2ccc(-c3ccccc3)nn12 (centres undefined)	?	8	13%	-13%
CNC(=O)[C@@H]1CN(C(=O)Cn2ccnc2C)C[C@H]1c1nc(COC)no1	i	7	-13%	1%
COc1ccc(S(=O)(=O)NCC2CCCN(Cc3ccc(-c4ccco4)cc3)C2)cc1 (centres undefined)	28µM*	-5	0%	19%
CN(c1ccccc1)c1ccc2c(n1)CN(CCOc1ccccc1)C(=O)CO2	32µM*	-12	6%[87.6 µM]	-27%[87.6 µM]

Screening results deposited in PubChem BioAssay by National Center for Advancing Translational Sciences (NCATS).
